Only some compounds are listed: those with a hit (about 1.5% of all), similar ones and a draw of the others.
IDE cell inh: human IDE inhibitors in live cells, primary screen, fluorescence polarization, HEK cells, FAbetaB substrate. FAbetaB cleavage. AID 434962, 2010. 320,000 tested, 0.41% active. inhibition, % at 5.59 µM. Insulin-degrading enzyme (Homo sapiens), P14735;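 active means percent inhibition above the average of all tested compounds plus 3 SD, set per screening campaign, cut at about 16% in these data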;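 further: IDE supplied by intact live HEK cells; FP after avidin binding of uncleaved biotin substrate so inhibition keeps polarization high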
Target sequence (P14735 whole entry, looked up): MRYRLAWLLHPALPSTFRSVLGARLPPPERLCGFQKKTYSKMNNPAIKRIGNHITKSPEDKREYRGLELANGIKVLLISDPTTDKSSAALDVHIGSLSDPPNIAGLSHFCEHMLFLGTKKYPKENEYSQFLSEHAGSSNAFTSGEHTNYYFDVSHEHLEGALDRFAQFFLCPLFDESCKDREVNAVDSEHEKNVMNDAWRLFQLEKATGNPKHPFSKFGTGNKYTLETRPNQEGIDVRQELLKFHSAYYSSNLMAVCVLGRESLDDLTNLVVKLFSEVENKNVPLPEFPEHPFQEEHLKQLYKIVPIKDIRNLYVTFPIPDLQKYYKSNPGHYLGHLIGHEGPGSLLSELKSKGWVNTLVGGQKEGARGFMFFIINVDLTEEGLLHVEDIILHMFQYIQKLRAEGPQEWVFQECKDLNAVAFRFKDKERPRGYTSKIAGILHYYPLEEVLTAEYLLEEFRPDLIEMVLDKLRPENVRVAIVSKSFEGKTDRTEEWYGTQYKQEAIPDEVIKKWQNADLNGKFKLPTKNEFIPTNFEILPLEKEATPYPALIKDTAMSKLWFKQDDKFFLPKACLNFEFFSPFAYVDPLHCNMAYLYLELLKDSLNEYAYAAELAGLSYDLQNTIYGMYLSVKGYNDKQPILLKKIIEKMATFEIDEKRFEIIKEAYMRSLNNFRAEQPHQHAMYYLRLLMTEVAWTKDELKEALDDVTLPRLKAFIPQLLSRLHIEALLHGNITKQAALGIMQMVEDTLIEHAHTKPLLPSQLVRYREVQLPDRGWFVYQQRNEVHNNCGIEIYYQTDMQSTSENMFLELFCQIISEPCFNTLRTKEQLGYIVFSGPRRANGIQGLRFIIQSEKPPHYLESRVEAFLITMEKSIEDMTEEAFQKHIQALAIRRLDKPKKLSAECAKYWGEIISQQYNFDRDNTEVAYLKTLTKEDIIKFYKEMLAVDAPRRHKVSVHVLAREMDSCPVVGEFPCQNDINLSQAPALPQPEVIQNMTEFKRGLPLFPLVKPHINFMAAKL
CRFR2-BP ag: agonists of CRF-BP/CRF-R2 complex, primary screen, cell-based, HEK293, calcium dye fluorescence, uHTS | 350,000 tested, 0.46% active | calcium dye fluorescence (FLIPR); percent of saturating CRF peptide response | activation, % at 13.2 µM;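 active means activation of at least 50%, plus an integration ratio under a set limit after plate pattern correction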
cardiac RTF act: cardiac RTF calcium sensitivity activators, primary screen, biochemical, IANBD-TnC fluorescence, EC20 calcium | Troponin I, cardiac muscle (Homo sapiens) + Troponin T, cardiac muscle (Homo sapiens) + … | IANBD-labeled TnC RTF fluorescence at EC20 calcium; 0% EC20 calcium, 100% full calcium | activation, % at 7.2 µM | 340,000 tested, 0.24% active;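 active means activation above the mean over all tested compounds plus 3 SD, cut at about 30% in these data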;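 further: rise in fluorescence read as greater calcium sensitivity of cardiac thin filaments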
IDE cell activ: human IDE activators in live cells, primary screen, fluorescence polarization, HEK cells, FAbeta-B substrate | activation, % at 5.96 µM | 340,000 tested, 0.073% active | FAbeta-B cleavage; 0% vehicle, 100% cell-free pure enzyme wells | Insulin-degrading enzyme (Homo sapiens), P14735;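 active means activation above the mean of all tested compounds plus 3 SD, set per screening campaign, cut at about 17% in these data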
RTF Ca sens inh: cardiac RTF calcium sensitivity inhibitors, primary screen, biochemical, IANBD-TnC fluorescence, EC70 calcium; Troponin I, cardiac muscle (Homo sapiens) + Troponin T, cardiac muscle (Homo sapiens) + …; IANBD-labeled cardiac RTF, Ca2+ fluorescence; inhibition, % at 7.15 µM; 340,000 tested, 0.12% active; AID 493244, 2011;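 active means inhibition above the mean inhibition of all tested compounds plus 3 SD, cut at about 17% in these data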;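 further: assay run at fixed EC70 calcium of 1.6 mM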
CRFBP-R2 block: antagonists of CRF-BP/CRF-R2 complex, primary screen, cell-based, HEK293, calcium dye fluorescence, uHTS | CRF-induced calcium fluorescence | 350,000 tested, 0.59% active | inhibition, % at 11.8 µM;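 active means inhibition of the ligand-induced calcium signal above about 50% at the single tested concentration, limit read from the data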
IDE cell inh cf: human IDE inhibitors in live cells, confirmation, fluorescence polarization, HEK cells, FAbetaB substrate; shares compounds with IDE cell inh; FAbetaB cleavage; inhibition, % at 5.59 µM; 1,200 tested, 51% active; AID 435028, 2010;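 active means mean inhibition across triplicate wells above the cutoff set by the earlier primary insulin-degrading enzyme screen, cut at about 16% in these data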
HEK293 tox: cytotoxicity in HEK cells, cytotoxicity control for IDE inhibitor project, cell-based, luminescence; 1,200 tested, 28% active; shares compounds with IDE cell inh; inhibition, % at 5.59 µM; HEK293 cytotoxicity, ATP luminescence; in the data active means inhibition above about 22%
RTF Ca inh conf: cardiac RTF calcium sensitivity inhibitors, confirmation, biochemical, fluorescence readout | shares compounds with RTF Ca sens inh | reconstituted cardiac thin filaments | inhibition, % at 7.15 µM | 360 tested, 8% active | AID 504635, 2011; in the data active means inhibition above about 18%
Each line names hits and unclear results; the compound was inactive in the other large screens (follow-up assays come after a bar, where shown).

O=C(Cn1cc(C(F)(F)F)ccc1=O)OCC(=O)c1ccc[nH]1	none
CCN(CC)C(=O)Cn1cc(C(=O)C(=O)N2CC=C(c3ccccc3)CC2)c2ccccc21	IDE cell inh 18.9 | IDE cell inh cf 20.6 | HEK293 tox inactive
O=C(NCCCO)C(=O)c1c(-c2ccccc2)cc2ccccn12	none
Cc1cc(N2CCN(c3nc4ccccc4s3)CC2)n2ncnc2n1	IDE cell inh 17 | IDE cell inh cf inactive | HEK293 tox 75
Cc1ccc(S(=O)(=O)N(Cc2ccccc2)c2ccccc2C(=O)Nc2ccccc2C(=O)NCc2ccco2)cc1	none
Cc1cccc(N2CCN(C(=O)c3cccc(N4CCCC4=O)c3)CC2)c1C	IDE cell inh 18.6 | IDE cell inh cf inactive | HEK293 tox inactive
O=C(COc1ccccc1)N1CCN(C(=O)c2ccc([N+](=O)[O-])cc2)CC1	none
Cc1ccc(Nc2nc(N)nc(COC(=O)C3=COCCO3)n2)cc1	none
O=C1c2cccc3c(N4CCCCC4)ccc(c23)C(=O)N1c1ccccn1	IDE cell inh 74.9 | IDE cell inh cf 108.7 | HEK293 tox inactive
COc1ccc(OC)c(-n2c(SCC(=O)N3CCc4ccccc43)nc3c(c2=O)SCC3)c1	RTF Ca sens inh 40 | RTF Ca inh conf inactive
Nc1c(C(=O)NC2CC2)sc2nc3c(c(-c4ccco4)c12)CC/C3=C/c1ccco1	RTF Ca sens inh 31 | RTF Ca inh conf 98
CN(C)C(=O)CCc1ccc2c3c([nH]c2c1)[C@]1(C)[C@@H](C(=O)N2CCCCC2)C[C@H](CC(=O)NCC24CC5CC(CC(C5)C2)C4)C(=O)N1CC3	none (no result: IDE cell inh)
CCCn1c(SCC(=O)N2c3ccccc3CC2C)n[nH]c1=O (centres undefined)	none (no result: IDE cell inh)
O=C(CSc1ccc(-c2nc3ccccc3[nH]2)cn1)Nc1ccc2c(c1)OCCO2	RTF Ca sens inh 21 | RTF Ca inh conf inactive
CCOC(=O)N1CCC(NC(=O)CS(=O)Cc2nc(-c3ccccc3C)oc2C)CC1 (centres undefined)	none
O=C(O)c1cc(N2N=C(C(F)(F)F)/C(=C/C=C/c3ccco3)C2=O)ccc1Cl	RTF Ca sens inh 111 (no result: IDE cell inh) | RTF Ca inh conf 57
COc1cccc(-n2c(SCc3cc(=O)oc4cc(O)c(O)cc34)nc3ccccc3c2=O)c1	RTF Ca sens inh 17 | RTF Ca inh conf inactive
CN1C2CCC1CC(OC(=O)C(CO)c1ccccc1)C2 (centres undefined)	RTF Ca sens inh active | RTF Ca inh conf inactive
CCSc1nnc(NC(=O)CCC2CCCCC2)s1	none
O=C(CCc1ccccc1)NNC(=S)NCCc1ccccc1	none
CN1CCCC(CN2c3ccccc3Sc3ccccc32)C1 (centres undefined)	RTF Ca sens inh 24 | RTF Ca inh conf inactive
CC(=O)NC(c1cccs1)c1cc(Cl)c2ccccc2c1O (centres undefined)	IDE cell inh 19.2 | IDE cell inh cf inactive | HEK293 tox inactive
Cc1ccccc1NC(=O)c1sc(NC(=O)COc2ccccc2)c(C#N)c1C	RTF Ca sens inh 18 | RTF Ca inh conf inactive
O=C1CSC(c2cccc([N+](=O)[O-])c2)N1c1c(F)cccc1F (centres undefined)	RTF Ca sens inh 22 | RTF Ca inh conf inactive
O=C(Nc1ccccc1Cl)C1CCCN(S(=O)(=O)c2ccc(-n3cnnn3)cc2)C1 (centres undefined)	none
COc1c2ccoc2nc2c(OC)c(OC[C@@H](O)C(C)(C)O)ccc12	none
COc1ccc(/C=C/C(=O)NC(=S)Nc2ccc(S(=O)(=O)Nc3cc(C)on3)cc2)cc1	IDE cell inh 16.4 | IDE cell inh cf inactive | HEK293 tox inactive
Cc1cccc(N2CCN(C(=O)c3cccc(N4C(=O)C5CC=CC(C)C5C4=O)c3)CC2)c1C (centres undefined)	IDE cell inh 52.8 | IDE cell inh cf 36.3 | HEK293 tox inactive
CCC1CCCCN1C(=O)COc1ccc(F)cc1 (centres undefined)	none
CN1CCCC(CC2c3ccccc3Sc3ccccc32)C1 (centres undefined)	none
COc1cc(/C=C/c2nc3ccccc3c(=O)[nH]2)cc(Br)c1O	IDE cell inh 43.9 | IDE cell inh cf 143.4 | HEK293 tox inactive
O=C(NCc1ccccn1)c1ccc(OC2CCN(Cc3ccccc3O)CC2)cc1	none
COc1ccc(S(=O)(=O)N(CC(=O)NCc2ccco2)c2ccccc2OC)cc1	none
CCCN1CCN(C(=O)C2CCCN(c3ncnc4c3nc3n4CCCCC3)C2)CC1 (centres undefined)	none
O=C(N=C1SC2CS(=O)(=O)CC2N1c1cccc(Cl)c1Cl)C1CCCO1 (centres undefined)	none
CC1=NN(c2ccc(Br)cc2)C(=O)/C1=C/c1ccc(-c2ccccc2C(=O)O)o1	none
Cc1cc(C(=O)N2CCCC(Nc3ccccc3)C2)c2ccc(F)cc2n1 (centres undefined)	none
Cc1nn(CC(=O)NCCCN2CCCC2)c(=O)c2nn(-c3ccccc3)c(C)c12	RTF Ca sens inh 19 | RTF Ca inh conf inactive
Cc1cccc(Nc2nc(N)c(C#N)c(CC#N)c2C#N)c1	IDE cell inh 25.8 | IDE cell inh cf 18.9 | HEK293 tox inactive
C=CCSc1nc2c(cc1C#N)CCC2	none
Nc1nc(SCC(=O)c2c(N)n(C3CC3)c(=O)[nH]c2=O)n[nH]1	none (no result: IDE cell inh)
CC(=O)Nc1cc(C(=O)N2CCc3ccccc3C2)ccc1Sc1ccc(C)cc1	RTF Ca sens inh 17 | RTF Ca inh conf inactive
C=CCn1c(O)c(N=NC(=S)Nc2cccc(OC)c2)c2ccccc21	IDE cell inh 19 | IDE cell inh cf inactive | HEK293 tox 82
O=C1C(O)CCN1Cc1ccccc1 (centres undefined)	none (no result: IDE cell inh)
O=C(O)c1cc(-c2ccc(/C=c3\sc4nc5ccc(Br)cc5n4c3=O)o2)ccc1Cl	none (no result: CRFR2-BP ag, cardiac RTF act, IDE cell activ, RTF Ca sens inh, CRFBP-R2 block)
N#Cc1cccc(NS(=O)(=O)c2ccccc2Cl)c1	none
O=C(C1CCC(=O)N(C2CCCC2)C1)N1CCN(Cc2cccc(Cl)c2)CC1 (centres undefined)	none
O=[N+]([O-])c1ccc(S(=O)(=O)Nc2nnc(C3CCCCC3)s2)cc1	none
